# Assay outcomes: PubChem BioAssay, several laboratories
# PP5 inh: PP5 phosphatase inhibitors, primary screen, biochemical, fluorescence; Serine/threonine-protein phosphatase 5 (Homo sapiens), P53041; purified PP5c, OMFP substrate fluorescence; inhibition, % at 6.7 µM; 320,000 tested, 0.18% active;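 active = inhibition above the campaign's mean inhibition across all tested compounds plus 3 SD, cut at about 9.5% in these data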;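 also: 0% = DMSO only and 100% = 100 µM cantharidin control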
# JMJD2C inh: inhibitors of GASC-1 histone demethylase, primary screen, biochemical, fluorescence, DELFIA europium; GST-JMJD2C(1-420) H3K9me3 demethylation; inhibition, % at 2.35 µM; 330,000 tested, 0.069% active; AID 2099, 2009;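 active = more than half of a compound's replicate wells show inhibition beyond 50%, single wells judged on their own value; inconclusive = some, but no more than half, of replicates pass 50% inhibition; inactive = no replicate passes 50% inhibition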;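 also: signal counts dimethyl H3K9 product captured on neutravidin plate; 0% = median of DMSO wells and 100% = 0.3 times that DMSO median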
# Target sequence (Q9H3R0 1-420 limits assumed): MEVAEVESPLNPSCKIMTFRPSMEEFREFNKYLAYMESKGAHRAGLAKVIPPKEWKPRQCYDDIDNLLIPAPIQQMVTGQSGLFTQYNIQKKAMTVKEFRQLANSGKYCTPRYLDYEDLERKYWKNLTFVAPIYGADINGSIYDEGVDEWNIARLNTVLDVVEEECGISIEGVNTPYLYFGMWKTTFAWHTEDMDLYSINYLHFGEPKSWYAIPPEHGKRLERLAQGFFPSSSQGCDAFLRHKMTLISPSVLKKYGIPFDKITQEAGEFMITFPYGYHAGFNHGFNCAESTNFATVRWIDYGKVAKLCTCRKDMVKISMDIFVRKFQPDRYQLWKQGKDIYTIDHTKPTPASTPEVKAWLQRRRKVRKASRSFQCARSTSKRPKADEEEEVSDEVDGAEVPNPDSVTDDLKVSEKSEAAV
# Rev-erbA mod: modulators of Rev-erb alpha DNA binding, primary screen, biochemical, FITC-DNA, fluorescence polarization, uHTS; Nuclear receptor subfamily 1 group D member 1 (Homo sapiens), P20393; 370,000 tested, 0.79% active; AID 1259318, 2017; Rev-erbα–FITC-DNA binding, 90 min; activity, % at 10 µM;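 active = activity above about 14%, limit read from the data; passing the limit was not always enough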;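 also: 0% = DMSO wells with 35 nM protein and 100% = DMSO wells with 750 nM protein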
# PP1 inh: PP1-alpha phosphatase inhibitors, primary screen, counter-screen for PP5 inhibitor project, biochemical, fluorescence, OMFP substrate, single point; Serine/threonine-protein phosphatase PP1-alpha catalytic subunit (Homo sapiens), P62136; purified PP1alpha; inhibition, % at 6.7 µM; 320,000 tested, 0.9% active; AID 2235, 2010;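 active = inhibition above the mean inhibition of all tested compounds plus 3 SD, computed separately for each screening campaign, cut at about 15% in these data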
# proKLK7 act: proKLK7 zymogen activators, primary screen, biochemical, fluorescence intensity | Kallikrein-7 (Homo sapiens), P49862 | purified proKLK7, EDANS-DABCYL substrate fluorescence; 100% is mature enzyme control, 0% vehicle | activation, % at 7 µM | 370,000 tested, 0.9% active | AID 652039, 2013;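 active = activation above the mean of all tested compounds plus 3 SD, computed per campaign excluding outliers beyond control limits, cut at about 13% in these data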
# Target sequence (P49862 whole entry, looked up): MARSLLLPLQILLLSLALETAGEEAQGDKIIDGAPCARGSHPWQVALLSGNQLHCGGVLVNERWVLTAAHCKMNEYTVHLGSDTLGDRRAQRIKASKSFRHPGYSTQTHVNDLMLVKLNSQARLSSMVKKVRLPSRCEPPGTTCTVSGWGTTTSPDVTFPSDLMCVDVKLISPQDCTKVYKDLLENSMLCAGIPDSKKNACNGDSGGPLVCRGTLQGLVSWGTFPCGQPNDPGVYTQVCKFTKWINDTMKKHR
# PG9 Ab binder: binders of HIV-1 gp120 antibody PG9, primary screen, biochemical, TR-FRET. HIV-1 gp120 / PG9 antibody interaction. TR-FRET gp120-PG9 antibody binding. inhibition, % at 6.7 µM. 360,000 tested, 0.43% active. AID 624416, 2012; in the data active = inhibition above about 8.5%
# KLK7 act conf: proKLK7 zymogen activators, confirmation, biochemical, fluorescence intensity, triplicate; shares compounds with proKLK7 act; purified proKLK7, EDANS-DABCYL substrate fluorescence; scaled: vehicle 0, mature enzyme 100; activation, % at 7 µM; 3,200 tested, 68% active; AID 686949, 2013;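 active = activation, as change over the incubation, above the mean of all tested compounds plus 3 SD, cut at about 13% in these data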
# EDANS interfere: EDANS-DABCYL substrate optical interference, artefact control for kallikrein-7 zymogen activator project, biochemical, fluorescence intensity, high throughput | shares compounds with proKLK7 act | no enzyme, 4 h; solvent 0%, active enzyme control 100% | activation, % at 7 µM | 3,200 tested, 80% active | AID 686952, 2013;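 active = activation above the all-compound mean plus 3 SD, ignoring values outside control-based bounds, cut at about 4.8% in these data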;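 also: value is the 4 h activation minus the activation read at time zero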
# K7 EDANS ctr: optically interferes with EDANS-DABCYL fluorescence, kallikrein-7 activator counter-screen. shares compounds with proKLK7 act. EDANS-DABCYL peptide fluorescence interference, no enzyme. EC50, µM. 250 tested, 20% active. AID 720493;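 active = compounds that raise the fluorescence signal in this interference counterscreen, with EC50 at or below 10 µM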;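 also: intact quenched peptide substrate alone read at 355 nm excitation and 520 nm emission; signal is fluorescence gain from T0 to T4 after four hours at room temperature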
# Rev-erbA confirm: modulators of Rev-erb alpha DNA binding, confirmation, biochemical, FITC-DNA, fluorescence polarization, single point; shares compounds with Rev-erbA mod; 90 min; activation, % at 25 µM; 3,000 tested, 61% active;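 active = activation at or above a set limit, or at least 3 SD above the negative control mean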;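 also: 0% = 35 nM protein with DMSO and 100% = 750 nM protein high control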
# Starred values were filed as active, the others as inactive; ? = inconclusive; · = no result shown. This is a sample that favours compounds with a hit; in the whole collection about 2.8% have one here.
SMILES,PP5 inh,JMJD2C inh,Rev-erbA mod,PP1 inh,proKLK7 act,PG9 Ab binder,KLK7 act conf,EDANS interfere,others
N#Cc1ccccc1Cn1cc(C(=O)c2cccs2)c2ccccc21,1,1,25*,0,0,1,·,·,Rev-erbA confirm=10
CC(=O)N1CCN(c2ccc([N+](=O)[O-])cc2C=C2C(=O)NC(=O)NC2=O)CC1,-1,?,0,-1,0,-2,·,·,
CN(C)CCN=Cc1c(O)n(CCC2=CCCCC2)c(=O)[nH]c1=O,2,104,-4,3,27*,-3,1,0,
CCN1C[C@@]2(COC)C3[C@@H](OC)[C@H]4[C@@H]1[C@]3(C(OC)C[C@H]2O)C1C[C@@]2(O)[C@H](OC(=O)c3ccccc3)C1[C@]4(OC(C)=O)[C@@H](O)[C@@H]2OC (stereo partly specified),·,·,-6,·,·,·,·,·,
CC(C)CCn1c(N)c(C(=O)NCc2cccs2)c2nc3ccccc3nc21,0,4,2,-2,·,·,·,·,
O=c1ccc2cc(OC3O[C@H](CO)[C@@H](O)[C@H](O)[C@H]3O)c(O)cc2o1 (stereo partly specified),1,·,-14,-9,53*,2,59*,74*,
C=CCN(CC#CCO)Cc1ccc(OC)cc1OC,·,·,0,·,1,·,·,·,
Cc1c(CC(=O)N2C[C@H]3C[C@@H](C2)c2cccc(=O)n2C3)c(=O)oc2c(C)c(O)ccc12,3,173,-9,-3,65*,2,68*,72*,
COCCCn1c(N)c(C(=O)OCCOC)c2nc3ccccc3nc21,2,3,-5,1,84*,2,71*,78*,
COc1ccc([C@@H]2C[C@H]3[C@@H](CN2)CON3C)cc1,·,·,2,·,1,·,·,·,
CCOc1ccc(-c2cc(C)[n+](CCN3CCOCC3)c(-c3ccc(OCC)cc3)c2)cc1,-1,8,0,-4,25*,0,29*,28*,
COC(=O)c1ccc(COc2cc(C)cc3oc(=O)c4c(c23)CCCC4)o1,3,-1,5,0,-1,0,·,·,
COC(=O)C12CCc3c(ccc4cc(OC)ccc34)C1=CC(=O)C2 (stereo unspecified),·,·,-17,·,93*,5,65*,79*,
O=C(CCc1ccc(O)cc1)N1C[C@H]2C[C@@H](C1)c1cccc(=O)n1C2,-1,1,0,-3,0,-2,·,·,
CC1(O)CCC2C3CCC4=CC(=O)CCC4=C3C=CC21C (stereo unspecified),·,·,-11,·,14*,0,13*,23*,
Nc1c(C(=O)NCc2ccco2)c2nc3ccccc3nc2n1CCN1CCCCC1,5,3,-21,6,63*,-1,-57,-69,
CCOc1cc(C)cc2oc(=O)c3c(c12)CCCC3,0,11,27*,2,-3,-1,·,·,Rev-erbA confirm=2
CC(=O)c1ccc2c(c1)C1C(Cl)C(Sc3ccccc3[N+](=O)[O-])CC1C(c1ccccc1)N2 (stereo unspecified),1,4,3,9,0,-6,·,·,
Cc1c(CCC(=O)N2C[C@H]3C[C@@H](C2)c2cccc(=O)n2C3)c(=O)oc2c(C)c(O)ccc12,·,·,-6,·,84*,-1,73*,78*,
CCCCCCn1c(O)c(C=Nc2ccccc2N2CCOCC2)c(=O)[nH]c1=S,1,-5,54*,-1,-1,-2,·,·,Rev-erbA confirm=5
CCOC(=O)c1cc2c(cn1)[nH]c1ccccc12,2,-13,3,-9,20*,0,-2,-5,
CCOC(=O)[C@]12Cc3cc(OC)ccc3[C@H]1N(CC(=O)OC)C(=O)c1cc(OC)ccc12,·,·,-6,·,0,-1,·,·,
CN[C@@H](C)[C@H](O)c1ccccc1,·,·,5,·,·,·,·,·,
CN1CCN(c2ccc3c(c2)S(=O)(=O)c2ccccc2C3=O)CC1,2,-1,0,0,20*,1,5,4.2*,
CCCCNC(=O)c1c(N)n(CCCOC)c2nc3ccccc3nc12,5,-1,-1,5,-31,1,·,·,
SMILES,PP5 inh,JMJD2C inh,Rev-erbA mod,PP1 inh,proKLK7 act,PG9 Ab binder,KLK7 act conf,EDANS interfere,others
S=C(SSC(=S)N1CCCCC1)N1CCCCC1,·,·,2,·,·,·,·,·,
COc1ccc(Br)cc1CN1CCN(CCO)CC1,3,4,-3,-6,0,-4,·,·,
COCCOC(=O)c1c(N)n(Cc2ccc(OC)cc2)c2nc3ccccc3nc12,3,3,0,2,-47,2,·,·,
CC1(C)C(C=C(Cl)Cl)C1C(=O)OC(C#N)c1cccc(Oc2ccccc2)c1 (stereo unspecified),·,·,-7,·,·,·,·,·,
COc1cc2c(cc1OC)C(c1c(O)n(CCc3ccccc3)c(=S)[nH]c1=O)NCC2 (stereo unspecified),-6,5,2,-2,95*,-1,85*,84*,
Cc1c(CC(=O)N2C[C@H]3C[C@@H](C2)c2cccc(=O)n2C3)c(=O)oc2cc(O)c(Cl)cc12,3,11,-13,-3,73*,3,60*,68*,
CCCCCP(=O)(O)c1ccccc1,2,7,4,-3,0,-1,·,·,
CCN1CCN(C(=O)COc2ccc3c(c2)C(=O)CC2(CCN(C(C)=O)CC2)O3)CC1,-1,16,-1,-1,36*,2,82*,63*,K7 EDANS ctr=>70
Cc1ccc2c(c1)=NC(=O)/C(=C/c1c(O)[nH]c(=O)[nH]c1=O)C=2,2,?,1,-3,18*,-3,46*,45*,
O=C1C(=O)c2cccc3cccc1c23,2,2,-4,-1,0,0,·,·,
CC(C)C[C@H]1N=C(c2ccccc2)c2ccccc2N(CC(=O)NC(C)(C)C)C1=O,·,·,0,·,0,·,·,·,
